ClpP mod = qHTS Assay for Activators of ClpP | ATP-dependent Clp protease proteolytic subunit (Bacillus subtilis (strain 168)), P80244 | purified B. subtilis ClpP, FRET peptide cleavage, 20 min | Potency, µM (series often up to 57.5 µM), without a hit: at the top dose activity change, negative = active | actives 1.9% (n = 340,000) | AID 651965, 2013; active = well fitted falling curve with a large enough effect; inconclusive = small, poorly fitted or top-dose-only effect; inactive = no such curve, though single readings can be large or run the other way; note: potency is the fitted concentration of half-maximal effect; the source files actives as falling curves though it sought activators and does not explain the sign; nearly all actives have a fitted effect of over 65% in size
Target sequence (P80244 whole entry, looked up): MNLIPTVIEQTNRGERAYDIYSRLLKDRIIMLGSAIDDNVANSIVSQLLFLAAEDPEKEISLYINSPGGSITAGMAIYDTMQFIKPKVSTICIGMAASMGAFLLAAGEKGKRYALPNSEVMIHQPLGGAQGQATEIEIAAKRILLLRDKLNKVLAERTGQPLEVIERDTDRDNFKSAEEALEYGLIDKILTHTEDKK
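Buffer: 100 mM Tris/HCl pH8, 100 mM KCl, 0.05% low protease BSA, 2.5% glycerol, 0.01% Tween-20. ClpP 10 microg/mL final; 20 min RT; delta FRET normalized to ADEP and DMSO controls.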
DRD3 agonist = D3 dopamine receptor (human) agonism. D3R DiscoveRx beta-arrestin cells, luminescence, 90 min. actives 0.58% (n = 410,000). max activation, %. AID 652048. P35462; in the data active = max activation above about 30%; note: 0% is about no effect
Target sequence (P35462 whole entry, looked up): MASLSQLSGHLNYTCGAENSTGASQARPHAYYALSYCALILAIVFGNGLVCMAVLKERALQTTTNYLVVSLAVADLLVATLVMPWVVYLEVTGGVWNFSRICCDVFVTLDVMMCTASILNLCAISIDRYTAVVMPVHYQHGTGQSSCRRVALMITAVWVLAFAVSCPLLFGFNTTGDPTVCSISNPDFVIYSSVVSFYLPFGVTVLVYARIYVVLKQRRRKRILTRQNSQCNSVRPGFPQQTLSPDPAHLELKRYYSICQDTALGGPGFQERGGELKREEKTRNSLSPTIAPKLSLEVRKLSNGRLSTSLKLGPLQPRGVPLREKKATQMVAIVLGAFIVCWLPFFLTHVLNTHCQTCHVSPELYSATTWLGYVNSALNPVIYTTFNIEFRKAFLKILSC
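Agonist-mode cell screen: cells plated at 1500/well and incubated overnight at 37 °C, then exposed to library compounds for 90 min at 37 °C. Detection reagent was added for 30–60 min at room temperature, and luminescence was read.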
TDP1 cell noCPT = qHTS for Inhibitors of human tyrosyl-DNA phosphodiesterase 1 (TDP1): qHTS in cells in absence of CPT | AID 686978, 2013 | DT40 Tdp1-/- hTDP1 cells, no CPT, ATP luminescence, 48 h | Potency, µM (series often up to 46.2 µM), for inactives: top-dose activity change, negative = growth inhibition, usual class: inhibitors | actives 15% (n = 420,000); note: potency is the fitted concentration of half-maximal effect; % is set by controls: 0 for no effect and ±100 for the full control effect; nearly all actives have a fitted effect of over 55% in size
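Camptothecin absent (DMSO only). Human TDP1-complemented DT40 knockout cells, 400 cells/well, 37 °C for minimum 48 hr; ATP measured via CellTiter-Glo, 30 min dark incubation, luminescence.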
TDP1 cell CPT = DT40-hTDP1 cell growth loss with CPT; Potency, µM (titrated, usually from 46.2 µM), for the others: top-dose activity change, negative = growth inhibition, hits mostly inhibitors; chicken DT40 Tdp1-/-;hTDP1 cells + 20 nM CPT, ATP luminescence, 48 h; actives 12% (n = 420,000); AID 686979; note: potency is the fitted concentration of half-maximal effect; % is set by controls: 0 for no effect and ±100 for the full control effect; nearly all actives have a fitted effect of over 55% in size
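Cell growth measured by CellTiter-Glo luminescence after a minimum 48 h, 37 C compound exposure with 20 nM CPT in Tdp1-knockout DT40 cells stably expressing hTDP1, seeded 400/well; qHTS titration format.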
D3 antag = antagonists of human D3 dopamine receptor; actives 2.5% (n = 360,000); D3R cells, DiscoveRx beta-arrestin luminescence, antagonist mode; stronger effect = lower value; max response, negative = inhibition, %; P35462; in the data active = max response below about -50%; inconclusive = no clear call, values can overlap the other calls; note: % is set by controls: 0 for no effect and ±100 for the full control effect
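Cells expressing the human receptor were seeded at 1500 cells/well, incubated overnight at 37 degrees C in 5% CO2, then exposed to library compounds with dopamine controls for 90 minutes at 37 degrees C before luminescent detection.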
IL-1B inflam inh = inflammasome signaling inhibition, IL-1 beta readout | AID 743279 | THP-1 LPS/ATP IL-1B secretion, AlphaLISA, 16 h; stronger effect = lower value | actives 4.7% (n = 360,000) | activity change, % at 57.5 µM; in the data active = activity change below about -50%; inconclusive = mostly about -30% to -49%; note: % is set by controls: 0 for no effect and ±100 for the full control effect
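Secreted IL-1B measured by AlphaLISA bead assay after 16 h compound exposure of THP-1 cells; compounds (final up to 57.5 uM) added 1 h before LPS (250 ng/mL) and ATP (1.25 mM) stimulation; lower signal means less secretion.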
* = called active by the depositor; u = inconclusive; x = not tested or not shown. A selection: hits, their analogues and other compounds. The true share with any hit is near 21%. Unless noted, calls come from the whole dose curve; as a rule, active = well fitted inhibition curve with a large enough effect; inconclusive = small, poorly fitted or top-dose-only effect; inactive = flat fitted curve, though single readings scatter.

SMILES | ClpP mod | DRD3 agonist | TDP1 cell noCPT | TDP1 cell CPT | D3 antag | IL-1B inflam inh
Cc1csc2nc(O)c(C(=O)NC3CCCCCC3)c(=O)n12 | x | 7 | 5.2µM* | u | 27 | 17
COc1cccc(C(=O)N(Cc2nc(-c3cccc(C)c3)no2)C(C)C)c1OC | -11% | -10 | 18µM* | u | -7 | 26
c1csc(-c2csc3nc(CN4CCOCC4)nc(NCc4ccc5c(c4)OCO5)c23)c1 | 0% | -2 | u | 23µM* | -25 | -26
O=C1C=C(C2CCCCC2)C(=O)c2ccccc21 | x | 2 | 15µM* | 21µM* | 3 | 82
CC(C)c1ccc(C(C)NC(=O)C2CCCC2)cc1 (stereo not drawn) | -1% | 31* | u | -55% | -4 | -13
COc1ccccc1Cn1c(C)c(C(=O)NCc2ccco2)sc1=O | 3% | 2 | u | u | -29 | x
COc1ccccc1N1CCN(C(=O)CCNS(=O)(=O)c2ccc3c(c2)CCN3C(=O)C2CC2)CC1 | 3% | -6 | 23µM* | 16µM* | x | x
COc1ccc(C(OCC(O)CNC(C)c2ccccc2)c2ccc(OC)cc2)cc1 (stereo not drawn) | x | -5 | 23µM* | u | -21 | -98*
COc1ccccc1C(=O)NCCc1c(C)[nH]c2c(C)ccc(F)c12 | 0% | 5 | -6% | -14% | -14 | -8
O=C(Nc1nnc(S(=O)(=O)N2CCCc3ccccc32)s1)c1ccccc1 | -2% | -14 | u | u | x | x
CCOC(=O)C1CCN(C(=O)c2cccc(S(=O)(=O)N3CCc4ccccc43)c2)CC1 | 2% | -1 | u | u | 2 | 30
CCn1c2ccccc2c2cc(/C=N/NC(=O)c3ccccc3C)ccc21 | 13µM* | -16 | 2.6µM* | 2.6µM* | -23 | 51
CCc1ccc(NC(=O)CC2C(=O)N(c3ccc(Cl)cc3)C(=O)N2Cc2cccs2)cc1 (stereo not drawn) | 1% | 43* | 4.1µM* | 4.6µM* | x | x
Cc1c(C(=O)NC2CC(=O)N(c3ccc4c(c3)OCCO4)C2)cccc1[N+](=O)[O-] (stereo not drawn) | x | 0 | -15% | 7% | 1 | 7
Cc1ccc(-c2nnc3cccc(Cl)n23)cc1 | -3% | 3 | -19% | 0% | -13 | 6
Cc1cc(Cl)cc(Cl)c1OCC(=O)NCc1ccco1 | -2% | 0 | 18µM* | u | 4 | u
CCn1c(=NC(=O)C2COc3ccccc3O2)sc2c(C)ccc(OC)c21 (stereo not drawn) | 4% | 4 | 12µM* | 21µM* | 35 | -25
CCOc1ccc(Br)cc1S(=O)(=O)Nc1ccc(NC(=O)c2ccccc2F)cc1 | -1% | 2 | 16µM* | u | -14 | -8
CC(C)C[C@H]1CN=C(Nc2ccccc2)N1CC1CCC1 | -1% | -10 | u | u | 6 | -11
Cc1cccc(OCC(=O)Nc2ccccc2C(=O)OCc2cc(=O)n3nc(C4CC4)sc3n2)c1 | -4% | 8 | -17% | -16% | x | x
O=c1cnc2cnc(Oc3ccccc3)nc2n1C[C@H]1CCCO1 | x | x | u | -16% | x | x
Cn1c(=O)c2c(SCC(=O)NC3CCCC3)nc(CC(C)(C)C)nc2n(C)c1=O | 1% | 1 | -14% | -28% | 19 | 0
COc1ccc(S(=O)(=O)N2CCCCC2)cc1NC(=O)CN(Cc1ccco1)Cc1ccco1 | -2% | 12 | u | u | 67 | -51*
Cc1cc(C)c(NC(=O)c2ccccc2CCc2ccccc2)c(C)c1 | 1% | 13 | u | 18µM* | 29 | 13
COc1cccc(N2CCN(C(=O)CCNS(=O)(=O)c3ccc(F)c(F)c3)CC2)c1 | -2% | -1 | u | u | 1 | 25
SMILES | ClpP mod | DRD3 agonist | TDP1 cell noCPT | TDP1 cell CPT | D3 antag | IL-1B inflam inh
Cc1cccc(OCC(=O)Nc2cc(C)c(O)c(-c3nc4ccccc4o3)c2)c1 | 1% | x | u | 11µM* | x | x
CCc1cc(C(=O)Nc2cc(S(=O)(=O)N(C)C)ccc2C)sc1C | -2% | 2 | 13µM* | 15µM* | -4 | -17
Cc1ccc(NC(=O)C(C)N2C(=O)c3ccccc3C2=O)c(C)c1 (stereo not drawn) | 1% | 3 | 19% | 8% | 4 | 12
COc1ccc(OCC(O)CN2CCC(CN3C(=O)c4cccc5cccc(c45)C3=O)CC2)cc1 (stereo not drawn) | x | -17 | 21µM* | 13µM* | -14 | x
Cc1ccc(OCC(=O)N2CCOCC2)cc1C | -2% | -11 | 1% | 9% | -5 | 0
COc1ccccc1CNc1ccnc(-c2ccc(C(=O)N(C)C)cc2)n1 | x | x | -16% | -5% | x | x
CSc1ccc(S(=O)(=O)Nc2c(C)n(C)n(-c3ccccc3)c2=O)cc1 | 1% | 6 | 10% | 0% | 6 | u
C/C(CC(=O)Nc1ccccn1)=N\NC(=O)c1cnccn1 | 27% | 0 | 4% | -2% | 0 | 35
Cc1cccc(/C=C2\Sc3ccc(C(=O)NCC4CCCO4)cc3N(C)C2=O)c1 (stereo not drawn) | x | -2 | u | 13% | 0 | -9
O=C(c1ccc(CN2CCc3ccccc3C2)cc1)N1CCCCC1 | -4% | -20 | u | -28% | -73* | 8
Cc1ccc(Cn2c(-c3ccccc3)nc3ccccc32)cc1 | -20% | 0 | u | u | x | x
COCCNC(=O)C1CC(c2ccc(C(F)(F)F)cc2)=NO1 (stereo not drawn) | 1% | 0 | u | u | 0 | -16
COc1ccc(NC(=O)c2cc(C)nc3ccccc23)c(OC)c1 | 0% | 7 | -8% | 13% | -17 | 31
COc1ccc(F)cc1-c1cc(NC(C)=O)c2ncc(-c3cc(OC)c(OC)c(OC)c3)n2c1 | -9% | 3 | 2.9µM* | 3.7µM* | -9 | 39
CN(c1ccc(F)cc1)S(=O)(=O)c1ccc(Cl)c(C(=O)Nc2ccncc2)c1 | -3% | 10 | 13µM* | 18µM* | 15 | 33
CCOc1ccc(Oc2ccc(C(F)(F)F)cc2NC(=O)C2=COCCO2)cc1 | -3% | 0 | u | u | 9 | -21
C=CCn1c(=NC(=O)C2COc3ccccc3O2)sc2cccc(OC)c21 (stereo not drawn) | -16% | 5 | 23µM* | u | 54 | 0
COc1ccc(/C=C/c2c(-c3cccc(C)c3)oc3ccc(N4CCOCC4)cc23)cc1 | 4% | -5 | -28% | u | -12 | -3

High-throughput results from PubChem BioAssay.
